CCHF vOTU inh: CCHFV vOTU protease inhibition; Pep-AMC fluorescence; inhibition, % at 11.5 µM; 370,000 compounds, 0.55% hits; note: 0% = vehicle wells with enzyme and 100% = no enzyme wells
RecA intein inh: Mtb RecA intein splicing inhibition; P9WHJ3; cell-free RecA intein splicing, fluorescence; inhibition, % (test concentration not listed); 290,000 compounds, 0.75% hits; AID 2221; in the data active = inhibition above about 30%;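 note: 0% = vehicle wells and 100% = reference inhibitor control wells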
GDH-TPI counter-1: inhibits GDH-TPI coupling enzymes, artifact for Mtb FBA screen; GDH-TPI coupled enzyme counterscreen, NADH absorbance; inhibition, % at 4.8 µM; 360,000 compounds, 1.2% hits; AID 588335;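 note: 0% = DMSO wells and 100% = wells lacking the enzyme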
Mtb FBA inh: inhibitors of M. tuberculosis fructose-bisphosphate aldolase; inhibition, % at 1 µM; 360,000 compounds, 2.3% hits; P9WQA3; purified M. tuberculosis FBA, fluorescence read-out; AID 588726; in the data active = inhibition above about 27%;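 note: 0% = vehicle and 100% = reference inhibitor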
Target sequence (P9WQA3 whole entry, looked up): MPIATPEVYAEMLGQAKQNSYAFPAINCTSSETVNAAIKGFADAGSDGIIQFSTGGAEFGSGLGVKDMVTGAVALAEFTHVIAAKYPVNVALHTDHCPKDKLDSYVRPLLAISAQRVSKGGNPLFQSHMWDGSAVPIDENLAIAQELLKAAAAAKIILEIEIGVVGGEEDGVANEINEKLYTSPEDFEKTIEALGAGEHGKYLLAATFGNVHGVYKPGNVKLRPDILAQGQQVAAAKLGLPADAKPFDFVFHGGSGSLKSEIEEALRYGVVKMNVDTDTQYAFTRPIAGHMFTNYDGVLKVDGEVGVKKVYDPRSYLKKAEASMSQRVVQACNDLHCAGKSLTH
Mtb FBA inh conf: Mtb FBA inhibition, confirmed; shares compounds with Mtb FBA inh; purified M. tuberculosis FBA, fluorescence read-out; inhibition, % at 1 µM; 5,600 compounds, 78% hits; in the data active = inhibition above about 27%;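 note: 0% = vehicle wells and 100% = reference inhibitor wells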
GDH-TPI counter-2: GDH-TPI inhibition counter-screen for FBA inhibitors. shares compounds with Mtb FBA inh. GDH-TPI coupled enzyme counterscreen, fluorescence. inhibition, % at 1 µM. 5,600 compounds, 81% hits. AID 652141; in the data active = inhibition above about 10%
* hit, by the source's call; i = inactive; nt = no result given; + = active, no number. Only some compounds are listed: those with a hit (about 4.2% of all), similar ones and a draw of the others. Cut-off read from the data, not from the text of the source, unless noted: active = inhibition above about 30%; inactive = the rest.

SMILES	CCHF vOTU inh	RecA intein inh	GDH-TPI counter-1	Mtb FBA inh	Mtb FBA inh conf	GDH-TPI counter-2
Cc1ccc(NC(=O)Nc2cccc(Cl)c2)c(C(=O)O)c1	-7	-2	-1	94*	104*	78*
CN(CC(=O)Nc1ccc(Cl)c(S(=O)(=O)N(C)C)c1)Cc1ccccc1	6	-1	2	53*	+	+
CC(=O)Nc1nc(C)c(Oc2ccc(C)cc2)c(=O)[nH]1	-7	-2	0	0	nt	nt
CCc1ccccc1Oc1coc2cc(O)ccc2c1=O	-35	-1	15	31*	111*	75*
CCO[C@@H]1c2c(ccc3ccc(=O)oc23)OC(C)(C)[C@@H]1O	-24	nt	20	57*	56*	40*
Oc1ccccc1-c1nc2c3ccccc3c3ccccc3c2[nH]1	-29	2	12	94*	99*	90*
C[C@H](O)[C@@H]1C(=O)N2CCc3c([nH]c4ccccc34)[C@@H]2C[C@@H]1N(C)C(=O)c1ccco1	-97	nt	nt	67*	144*	132*
Cc1ccc(/C=C2\SC(=O)N(CCNC(=O)C3CSC4(C)CCC(=O)N34)C2=O)cc1 (stereo not given)	6	1	26	-4	nt	nt
CCCCc1cccc2[nH]cc(C)c12	7	nt	nt	nt	nt	nt
CCOC(=O)c1[nH]c2cc(OC)c(OC)cc2c1NC(=O)CN(C)C1CCCCC1	-14	1	40*	33*	8	-3
CC1Nc2ccccc2C(=O)N1NS(C)(=O)=O (stereo not given)	-90	nt	10	50*	74*	61*
CC(C)CCN(CCC(C)C)CC(O)Cn1c2ccccc2c(=O)c2ccccc21 (stereo not given)	-13	i	-2	31*	45*	35*
O=C(Nc1ccc(OC(F)F)cc1)c1cc(S(=O)(=O)N2CCOCC2)ccc1N1CCCC1	-9	nt	14	2	nt	nt
Cc1c(C)c2ccc(OCC(=O)Nc3ccc(CN4CCOCC4)cc3)cc2oc1=O	-6	1	10	47*	88*	86*
COc1ccc(NC(=O)c2ccc(S(=O)(=O)N3CC(C)CC(C)C3)cc2)cc1S(N)(=O)=O (stereo not given)	-18	nt	18	39*	180*	152*
COCCOC(=O)CSc1ncccc1-c1nc2cc(C)c(C)cc2[nH]1	-32	-3	29	30*	191*	156*
COC(=O)[C@]12C[C@H](CC(=O)N3CCN(C(=O)C4CC4)CC3)C(=O)N(Cc3ccco3)C1=C[C@H](COCc1ccccc1)O[C@@H]2C	-2	nt	nt	nt	nt	nt
CC(C)C(OC(=O)c1ccco1)C(=O)NCc1ccc2c(c1)OCO2 (stereo not given)	11	1	2	74*	135*	84*
COc1cc2c(cc1NC(=S)Nc1cccc3ccccc13)oc1ccccc12	-17	-1	23	105*	+	187*
NS(=O)(=O)c1ccc(Nc2nc(-c3ccc(O)cc3)cs2)cc1	2	2	9	7	nt	nt
CC1(Oc2ccc(Cl)cc2)CCN(Cc2ccc(-c3ccccn3)cc2)C1 (stereo not given)	4	nt	7	1	nt	nt
O=C(c1ccc(Cl)cc1)c1c[nH]c(C(=O)NNc2ccccc2)c1	9	-2	0	1	nt	nt
COC(=O)[C@H](CC(C)C)N(CCCc1cn(Cc2ccc(C)cc2)nn1)S(=O)(=O)c1ccc(F)cc1Br	12	nt	nt	nt	nt	nt
COc1cc(OC)cc(-c2c(-c3cccs3)c3cc(-c4ccc(OC)c(OC)c4)ccc3n2C)c1	-4	nt	19	32*	+	170*
COC(=O)c1c(NC(=O)C2C3CCC(O3)C2C(=O)O)sc2c1CCCCCC2 (stereo not given)	6	-4	6	61*	95*	78*
SMILES	CCHF vOTU inh	RecA intein inh	GDH-TPI counter-1	Mtb FBA inh	Mtb FBA inh conf	GDH-TPI counter-2
O=C(N/N=C/c1cccnc1)c1ccc([N+](=O)[O-])cc1	18	-5	24	-3	nt	nt
C/C(=N\Nc1ncc(Cl)cc1Cl)c1ccccn1	nt	0	9	7	nt	nt
Cc1ccc(S(=O)(=O)N2c3ccccc3OCC2c2ccccc2)cc1 (stereo not given)	-2	-1	-4	2	nt	nt
COc1cccc(-c2cc3nc(-c4ccccc4)cc(N4CCN(C(=O)c5ccoc5)CC4)n3n2)c1	-47	nt	-3	62*	151*	102*
COc1cc2nc(N3CCN(C(=O)[C@H]4COc5ccccc5O4)CC3)nc(N)c2cc1OC	-53	2	3	82*	63*	38*
Cc1cccc(C)c1NC(=O)C1c2ccccc2OCC(=O)N1CCc1ccccc1 (stereo not given)	8	nt	nt	nt	nt	nt
COc1ccc(NC(=O)CN(C)C(=O)c2cc(-c3ccc(OC)cc3)nc3ccccc23)cc1	-38	2	19	35*	49*	36*
Cc1ccnc(NS(=O)(=O)Cc2ccccc2)c1	-9	-3	-4	44*	103*	68*
Cc1ccc(C(=O)N2CCN(c3ccc(C(F)(F)F)cn3)CC2)cc1	8	0	0	4	nt	nt
Cc1cc(NCCCO)n2nc(-c3cccs3)cc2n1	-33	-1	0	33*	68*	56*
N=C1/C(=C\c2ccc(Br)o2)C(=O)N=C2SC(CC(=O)N3CCCCC3)=NN12	1	2	20	-1	nt	nt
CN1CCN(c2cc(-c3cccc(C(=O)O)c3)nc3ccnn23)CC1	-30	nt	18	30*	55*	46*
O=C1c2ccccc2NC(c2cccs2)N1NS(=O)(=O)c1ccccc1 (stereo not given)	-27	nt	6	10	nt	nt
Cc1ccccc1N(C(=O)c1snc(C(N)=O)c1N)C(C(=O)NCc1ccccc1)c1ccc(O)cc1 (stereo not given)	-50	-3	13	43*	10	4
CCc1nnc(NC(=O)CCN2C(=O)C3CCCCC3C2=O)s1 (stereo not given)	-3	-4	10	6	nt	nt
Clc1ccc(CSc2nnc(-c3ccncc3)o2)c(Cl)c1	-1	2	9	-3	nt	nt
CC(=O)NN1C(=O)c2ccccc2NC1c1cccnc1 (stereo not given)	-45	-3	0	30*	77*	72*
COc1cccc(NC(=O)CCC(=O)Nc2ccc3nc(N4CCOCC4)cc(C)c3c2)c1	-32	1	-5	66*	125*	95*
C[C@@H]1CN([C@H](C)CO)C(=O)c2cc(C3=CCCCC3)cnc2O[C@@H]1CN(C)Cc1ccccc1C(=O)O	-2	nt	-4	4	nt	nt
O=c1[nH]c2cc3c(cc2cc1C(c1nnnn1Cc1ccccc1)N1CCN2CCCC2C1)OCCO3 (stereo not given)	-25	-3	23	35*	+	134*
Nc1c(C(=O)NCCN2CCOCC2)c2nc3ccccc3nc2n1Cc1ccco1	-103	i	19	86*	98*	96*
Nc1c(C(=O)NCCc2ccccc2)c2nc3ccccc3nc2n1CCN1CCOCC1	-13	-22	5	27*	73*	53*
CCOC(=O)C1=NOC(C(=O)NC2CCCC2)(C(=O)c2ccc(OC)cc2)C1 (stereo not given)	9	nt	nt	nt	nt	nt
O=C(COC(=O)CSc1ccc(F)cc1)NNC(=O)c1ccc([N+](=O)[O-])cc1	-2	-1	4	-4	nt	nt
Cc1c(OC(C)C(=O)N[C@H](C(=O)O)c2ccccc2)ccc2c3c(c(=O)oc12)CCCC3 (stereo not given in full)	2	-2	28	81*	81*	59*

High-throughput results as filed in PubChem BioAssay.
